The supplement of paper PMC9694430

Experiments:
Assay in all cases: thermal shift delta Tm vs DMSO control; higher = stronger stabilization (binding)
Settings in all cases: 12.5 µM; protein concentration 2 µM
LOC_OS01G01410-cb001 = test system: LOC_OS01G01410-cb001
In short: (§1)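 The melting temperature shift given here is a triplicate mean, measured against protein that received only DMSO. Melting temperatures came from Boltzmann fits of differential scanning fluorimetry data on E. coli-expressed, purified rice kinase domain constructs. Each 19.5 μl well contained 2 μM kinase, 100 mM potassium phosphate pH 7.5, 150 mM NaCl, 10% glycerol, 5 × SYPRO Orange and compound in DMSO. Plates were scanned from 25°C to 95°C at 0.05°C/s.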

LOC_OS01G02750-cb003 = test system: LOC_OS01G02750-cb003
In short: as §1

LOC_OS01G10900-cb004 = test system: LOC_OS01G10900-cb004
In short: as §1

LOC_OS01G13800-cb001 = test system: LOC_OS01G13800-cb001
In short: as §1

LOC_OS01G14860-cb001 = test system: LOC_OS01G14860-cb001
In short: as §1

LOC_OS01G21960-cb002 = test system: LOC_OS01G21960-cb002
In short: as §1

LOC_OS01G39600-cb002 = test system: LOC_OS01G39600-cb002
In short: as §1

LOC_OS01G48390-cb002 = test system: LOC_OS01G48390-cb002
In short: as §1

LOC_OS01G51400-cb002 = test system: LOC_OS01G51400-cb002
In short: as §1

LOC_OS01G52050-cb004 = test system: T1, LOC_OS01G52050-cb004
T1 sequence (whole entry): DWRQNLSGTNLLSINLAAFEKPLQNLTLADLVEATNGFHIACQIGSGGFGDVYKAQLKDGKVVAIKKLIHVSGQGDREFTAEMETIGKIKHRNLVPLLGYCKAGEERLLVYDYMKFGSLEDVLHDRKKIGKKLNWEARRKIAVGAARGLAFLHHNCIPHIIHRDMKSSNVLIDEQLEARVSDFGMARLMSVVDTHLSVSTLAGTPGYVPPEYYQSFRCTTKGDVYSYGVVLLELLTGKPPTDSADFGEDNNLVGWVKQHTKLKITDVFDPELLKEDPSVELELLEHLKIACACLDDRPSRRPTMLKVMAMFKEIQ
In short: as §1

LOC_OS01G57100-cb003 = test system: LOC_OS01G57100-cb003
In short: as §1

LOC_OS01G60330-cb001 = test system: LOC_OS01G60330-cb001
In short: as §1

LOC_OS01G60700-cb002 = test system: LOC_OS01G60700-cb002
In short: as §1

LOC_OS01G63280-cb003 = test system: LOC_OS01G63280-cb003
In short: as §1

LOC_OS01G67340-cb003 = test system: LOC_OS01G67340-cb003
In short: as §1

LOC_OS01G70970-cb002 = test system: LOC_OS01G70970-cb002
In short: as §1

LOC_OS02G07810-cb001 = test system: LOC_OS02G07810-cb001
In short: as §1

LOC_OS02G08530-cb003 = test system: LOC_OS02G08530-cb003
In short: as §1

LOC_OS02G14120-cb001 = test system: LOC_OS02G14120-cb001
In short: as §1

LOC_OS02G17970-cb001 = test system: LOC_OS02G17970-cb001
In short: as §1

Compound	thermal shift delta Tm (LOC_OS01G01410-cb001) [°C]	thermal shift delta Tm (LOC_OS01G02750-cb003) [°C]	thermal shift delta Tm (LOC_OS01G10900-cb004) [°C]	thermal shift delta Tm (LOC_OS01G13800-cb001) [°C]	thermal shift delta Tm (LOC_OS01G14860-cb001) [°C]	thermal shift delta Tm (LOC_OS01G21960-cb002) [°C]	thermal shift delta Tm (LOC_OS01G39600-cb002) [°C]	thermal shift delta Tm (LOC_OS01G48390-cb002) [°C]	thermal shift delta Tm (LOC_OS01G51400-cb002) [°C]	thermal shift delta Tm (LOC_OS01G52050-cb004) [°C]	thermal shift delta Tm (LOC_OS01G57100-cb003) [°C]	thermal shift delta Tm (LOC_OS01G60330-cb001) [°C]	thermal shift delta Tm (LOC_OS01G60700-cb002) [°C]	thermal shift delta Tm (LOC_OS01G63280-cb003) [°C]	thermal shift delta Tm (LOC_OS01G67340-cb003) [°C]	thermal shift delta Tm (LOC_OS01G70970-cb002) [°C]	thermal shift delta Tm (LOC_OS02G07810-cb001) [°C]	thermal shift delta Tm (LOC_OS02G08530-cb003) [°C]	thermal shift delta Tm (LOC_OS02G14120-cb001) [°C]	thermal shift delta Tm (LOC_OS02G17970-cb001) [°C]
COc1cc(Nc2ncc(F)c(Nc3ccc4c(n3)NC(=O)C(C)(C)O4)n2)cc(OC)c1OC	0.76	0.35	0.54	-0.84	5.04	3.95	4.95	0.28	0.41	7.74	4.83	4.41	0.57	0.28	0.45	2.5	0.41	4	12.4	0.45
COc1cc2ncnc(Nc3cccc(Cl)c3)c2cc1OC [AG-1478 (Tyrphostin AG-1478)]	1.49	1.82	0.65	0.5	0.56	0.99	1.07	2.73	0.17	1.69	1.76	1.26	1.02	0.95	0.94	0.55	1.34	1.69	6.87	1.37
CCN1CCN(Cc2ccc(Nc3ncc(F)c(-c4cc(F)c5nc(C)n(C(C)C)c5c4)n3)nc2)CC1	1.5	2.83	4.97	-0.66	7.4	3.11	0.45	1.47	0.13	1.08	-0.28	0.1	0.59	0.27	0.39	-0.01	0.46	2.49	5.93	0.23
COc1ccc(Cl)c(Nc2nc3ccccc3nc2NS(=O)(=O)c2cccc(NC(=O)C(C)(C)N)c2)c1 [Pilaralisib (XL147)]	1.63	2.16	0.29	1.9	1.53	0.73	2.65	1.05	1.3	4.64	0.77	3.02	0.4	2.27	2	1.26	1.84	0.06	-0.43	1.12
O=C1NC(=O)/C(=C/c2ccc3nccc(-c4ccncc4)c3c2)S1	1.21	0.63	0.95	0.37	0.98	0.96	1.76	0.2	0.08	0.79	0.39	0.51	0.74	-0.17	0.62	0.07	0.58	0.62	3.14	0.7
CO[C@H]1C[C@@H]2CC[C@@H](C)[C@@](O)(O2)C(=O)C(=O)N2CCCC[C@H]2C(=O)O[C@H]([C@H](C)C[C@@H]2CC[C@@H](OP(C)(C)=O)[C@H](OC)C2)CC(=O)[C@H](C)/C=C(\C)[C@@H](O)[C@@H](OC)C(=O)[C@H](C)C[C@H](C)/C=C/C=C/C=C/1C [Ridaforolimus (Deforolimus, MK-8669)]	0.73	-1.9	0.47	0.18	0.16	0.07	-0.26	0.54	-0.09	0.11	0.89	1.16	0.84	0.17	-0.64	0.14	0.4	0.57	0.4	0.27
O=c1ncn2nc(Sc3ccc(F)cc3F)ccc2c1-c1c(Cl)cccc1Cl	0.07	0.77	0.61	0.23	0.42	0.49	-0.38	0.32	0.15	0.02	1.7	0.91	0.86	0.47	-0.29	0.12	0.79	0.67	0.31	0.56
CC(=O)Nc1cccc(-n2c(=O)n(C3CC3)c(=O)c3c(Nc4ccc(I)cc4F)n(C)c(=O)c(C)c32)c1	0.31	1.28	0.15	0.06	0.12	0.5	-0.55	0.45	0	0.63	1.39	0.69	0.72	0.03	-0.14	0.12	0.36	1.99	0.02	-0.07
Cc1cc(Nc2cc(N3CCN(C)CC3)nc(Sc3ccc(NC(=O)C4CC4)cc3)n2)n[nH]1 [Tozasertib (VX-680, MK-0457)]	6.12	6.08	2.83	0.07	1.86	1.49	10.2	3.05	0.88	1.66	1.29	3.67	1.21	0.58	1.87	2.62	0.91	2.4	7.67	0.93
Cn1cc(-c2ccc(F)c(C(F)(F)F)c2)nc1C1CCN(c2ncnc3[nH]ncc23)CC1	0.43	0.52	0.51	0.16	1.8	0.54	0.71	0.47	-0.2	0.39	0.5	1.11	0.96	-0.11	0.07	0.57	0.34	0.53	0.5	0.85
N#Cc1ccc(-c2c(-c3ncn[nH]3)sc(N3CCOCC3)c2C#N)c(F)c1	0.3	0.97	4.91	0.46	0.41	1.16	0.28	0.62	0.12	0.29	0.86	1.05	1.22	0.44	0.56	0.2	0.75	0.69	1.41	1.24
COc1cc(Nc2c(C#N)cnc3cc(OCCCN4CCN(C)CC4)c(OC)cc23)c(Cl)cc1Cl [Bosutinib (SKI-606)]	0.89	0.44	-0.3	0.52	0.06	-0.08	-0.04	0.05	-0.09	0.17	0.91	1.47	0.95	-0.23	-0.85	0.24	0.38	0.38	0.1	-0.22
